Data on 82 molecules can be found in PubChem BioAssay (NCI).

“And” between values parts separate entries of the source, which are not always exact repeats. Identical values can stand only once. About 83,000 compounds went through this panel and 20% of them were active in at least one assay; those are over-represented in the sample as a whole.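 In brief: 96-well plates, 48 h treatment, single concentration, percent growth endpoint.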 Values without a mark were called inactive. The source made the active and inactive calls. Rule for the calls: active = growth percent below 10; inactive = the rest.

For the experiment, the system named is MDA-MB-468 breast. As to the kind of experiment: NCI-60 one-dose screen, 48 h (100 = growth as untreated, 0 = no growth, -100 = all killed). The note with it: 10 µM unless noted.

Turning to `CCNc1nnc(COc2ccc(CNC(=O)CCCC/C=C/C(C)C)cc2OC)o1`, the growth is 104%.

On to `CCOC(=N)CC(=O)Nc1cccc(C)c1Cl`, for which the growth was 90.8%. Consider `COc1cccc(-c2nc3sccn3c2-c2ccnc(NCCCNS(=O)(=O)c3ccc(F)cc3)n2)c1`, for which the growth was 47.9%. On to `COc1ccc(/C=C/C(=O)c2ccc(OC)c(OC)c2)cc1O`, for which the growth was 65.6%.

In the case of `CCn1nc(-c2ccc(C(=O)OC)cc2)nc2c(=O)n(C)c(=O)nc1-2`, the growth is 82%. As for `O=C1COCCN1c1ccc(NCc2cn(Cc3ccc(F)cc3)c3ccccc23)cc1`, the growth was -66.9% (active).

Take `C[C@H]1[C@H](OC(=O)CCC(=O)O)O[C@@H]2O[C@]3(C)CC[C@H]4[C@H](C)CC[C@@H]1[C@@]24OO3`: the growth is 29.1%. To `OCC1OC(n2ccc3c2ncn2ncnc32)C(O)C1O` (configuration not stated) belongs -5.09% (active); to `O=C(/C(Cl)=N/O)c1ccc(-c2ccccc2)cc1`, 104%.

As to `CC1(C)N=C(N)N=C(N)N1c1cccc(CCCCc2ccccc2)c1`, the growth is -57.7% (active).

Take `O=C1NC(=O)C(c2ccccc2)O1` (configuration not stated): the growth was 106%.

Consider `N#Cc1c(-c2ccc(Cl)cc2)c(C#N)c2c(C#N)c(N)nn2c1N`, for which the growth was 80.1%. As for `NC(=O)NO`, the figure is 109%; as for `CCN1C(=O)N(CC)C2C1NN=c1s/c(=C\c3ccc([N+](=O)[O-])cc3)c(=O)n12` (configuration not stated), 7.94% (active); as for `Cn1cc(-c2csc(-c3c[nH]c4ccccc34)n2)c2cnccc21`, -20.8% (active). To `COc1ccc(/C=C/c2nc3ccccc3c(=O)n2-c2ccc(C#Cc3ccc(C(C)(C)C)cc3)cc2C)c(OC)c1` belongs 97.9%. For the molecule `COc1ccc(C(=O)C(CN(C)C)c2ccccc2)cc1` (configuration not stated), the growth was -58.5% (active). As for `O=C(CCc1nc(-c2cccc(Cl)c2)no1)Nc1ccccn1`, the figure is 83.1%; as for `CN(C)c1ncnc2c1nnn2C1OC(CO)C(O)C1O` (configuration not stated), -26.5% (active); as for `O=C(c1cc(-c2ccc(Cl)cc2)nc2ccccc12)N1N=C(c2ccccc2)CC1c1cc(-c2ccccc2)nn1-c1ccccc1` (configuration not stated), 89.6%. With `CCOC(=O)CC/C(C)=N\Nc1ccc([N+](=O)[O-])cc1`, the growth was 83.2%. With `CN(C)c1ccc2oc(=O)c3ccccc3c2c1`, the growth was 78.3%.

With `N#Cc1c(-c2ccccc2)nc2c(c(-c3ccccc3)nn2-c2ccccc2)c1-c1ccc(N2CCOCC2)cc1`, the growth was 80.9%. In the case of `COc1ccc(Nc2ncnc3c2sc2nc(C)cc(C)c23)cc1`, the growth was 95.1%. In the case of `NC(C(=O)O)C(O)c1ccc(OCc2ccccc2)c(OCc2ccccc2)c1` (configuration not stated), the growth was 104%.

With `COc1cc(/C=C2\COc3ccc(O)c(O)c3C2=O)cc(OC)c1`, the growth was -0.854% (active). To `O=c1c(-c2nc3ccccc3[nH]2)cc2ccccc2n1Cc1cn(Cc2ccccc2Cl)nn1` belongs 14.1%. `C=C(C)[C@@H]1CC[C@]2(N=C=O)CC[C@]3(C)[C@H](CC[C@@H]4[C@@]5(C)Cc6c([nH]c7ccccc67)C(C)(C)[C@@H]5CC[C@]43C)[C@@H]12`: the growth was 92.5%. As for `COC(=O)/C=C/c1cc(OC(C)=O)c2c(c1)C(C(=O)OC)C(c1ccc(OC(C)=O)c(OC(C)=O)c1)O2` (configuration not stated), the figure is 35.8%; as for `COc1cc(-c2cc(-c3nc4ccc(F)cc4[nH]3)[nH]n2)cc(OC)c1OC`, 16.6%. For `CC(=O)N(C)c1ccc([N+](=O)[O-])cc1`, the growth was 101%.

On to `CCC(C)C1NC(=O)C(CC(C)C)NC(=O)C(C)NC(=O)C(C(C)C)NC(=O)C(CCCCN)NC(=O)C(CC(C)C)NC(=O)C(C(C)C)NC(=O)[C@H](C)NC(=O)C(C(C)CC)NC(=O)C(CCCN=C(N)N)NC(=O)C(CCCCN)NC(=O)C(CCCN=C(N)N)NC(=O)C(CCCCN)NC(=O)C([C@H](C)CC)NC(=O)C(CCCCN)NC1=O` (some centres not stated), for which the growth is -4.06% (active). As to `Cc1cccc(N2CCC(=O)NC2=S)c1`, the growth was 100%. As for `COCCOC1=C(Cl)C(=O)c2ccccc2C1=O`, the growth is -5.01% (active). As for `C=CCN(CC#N)CC=C`, the growth is 101%.

On to `CCOC(=O)c1csc(N)n1`, for which the growth is 95.6% and 91.5%. As for `COc1ccc(NC(=O)[C@@H]2C[C@H]2c2ccccc2)c(C(N)=O)c1`, the figure is 101%; as for `C#CC#CC#CC#CC#CC#CC#CC#CC[C@H]1OC[C@@H](COC(=O)O[C@@H](C(=O)O[C@H]2C[C@@]3(O)[C@@H](OC(=O)c4ccccc4)[C@@H]4[C@]5(OC(C)=O)CO[C@@H]5C[C@H](O)[C@@]4(C)C(=O)[C@H](OC(C)=O)C(=C2C)C3(C)C)[C@@H](NC(=O)c2ccccc2)c2ccccc2)O1`, 14.2%; as for `CCOC(C)(c1ccc(Cl)cc1)C1CCNCC1` (configuration not stated), 90.9%. As for `O=C(CCCCC1CCSS1)Nc1ncnc2n[nH]c(-c3ccc(Oc4ccccc4)cc3)c12` (configuration not stated), the figure is 95.9%; as for `CC(=O)c1ccc2c3c(n(C)c2c1)CCCC3`, 77.9%; as for `COc1ccc(-c2nc(SCCC(C)C)nc(N/N=C\c3ccccc3O)c2C#N)cc1`, 88.6%. As for `CCOC(=O)C(C)(c1ccccc1)c1ccccc1`, the figure is 109%; as for `CCOc1cccc(-c2nc(N)nc(Nc3ccccc3SSc3ccccc3Nc3nc(N)nc(-c4cccc(OCC)c4)n3)n2)c1`, 107%. As for `COc1cc([C@@H]2c3cc4c(cc3C(Br)[C@H]3COC(=O)[C@H]23)OCO4)cc(OC)c1OC` (some centres not stated), the growth is -49.3% (active). Consider `O=C(Nc1cccc2c(O)c(N=Nc3ccc(S(=O)(=O)Nc4nccs4)cc3)cc(N=Nc3ccc(S(=O)(=O)Nc4nccs4)cc3)c12)C(Cl)Cl`, for which the growth was 7.35% (active).

With `COc1ccc(/C=C/C(=O)NCC(C)O)cc1` (configuration not stated), the growth was 94.2%. To `CC/C(=C(\CC)c1ccc(OCCN(CC)CC)cc1)c1ccc(OCCN(CC)CC)cc1` belongs 0.372% (active); to `O=C(CCN1CCCC1)Nc1ccc2c(Nc3ccc(Br)cc3)c3ccccc3nc2c1`, 39.5%; to `O=C(CN1CCOCC1)Nc1ccc(-c2nc3ccccc3s2)cc1`, -6.69% (active). As for `O=S(=O)(Nc1ccc2c(c1)OC(F)(F)O2)c1ccc(-c2cnc(C3CC3)o2)cc1`, the figure is 15.3%; as for `COc1ccc(-c2[nH]ncc2Nc2cc(OC)c(OC)c(OC)c2)cc1`, 21.7%. On to `CC[C@H](Nc1nc(N)nc(C2CC2)c1C#N)c1nc2cccc(NCc3ccc(C(=O)NO)cc3)c2c(=O)n1-c1ccccc1`, for which the growth was -23% (active). As for `NC(=O)c1ccc(C2C3=C(CCCC3=O)OC3=C2C(=O)c2ccccc2C3=O)cc1` (configuration not stated), the figure is -30.6% (active). As for `CN1CCN(Cc2ccc(NC(=O)c3[nH]ncc3Nc3ncnc4c3CCC4)cc2)CC1`, the figure is 9.05% (active); as for `CN1CCN(C2=Nc3ccccc3Oc3ccc(Cl)cc32)CC1`, 100%. As for `COc1ccc2c(c1)C(C)Cc1c(Cl)nc(C)nc1N2C` (configuration not stated), the figure is 25.8%; as for `O=C1CCCC2=C1C(c1c[nH]c3ccc(Br)cc13)Cc1cc(Br)ccc1N2` (configuration not stated), -6.51% (active); as for `COc1ccc(/C=C(\C#N)c2ccc(OC)cc2)cc1`, 7.49% (active). With `CC(C)C(C(=O)NCCN1CCOCC1)N1C(=O)/C(=C/c2ccc(Br)cc2)SC1=S` (configuration not stated), the growth is 99.2%. To `CCCCCCCCCCCCCCCCCCOc1cccc(CCOP(=O)(O)OCC[N+](C)(C)C)c1` belongs 94.2%. To `CC(C)(C)n1cc(-c2ccnc(NCCCNS(=O)(=O)c3cccc4ccccc34)c2)c(-c2cccc(O)c2)n1` belongs 10.7%; to `CCNCc1ccc(O)c2ncccc12`, 54.6%. As for `Cc1ccc(S(=O)(=O)CCCl)cc1`, the figure is 118%. As to `COc1cc(/C=N/NC(=O)c2cnn3c2NC(c2ccccc2)C3)cc(OC)c1OC` (configuration not stated), the growth is 62.8%.

Take `CCOC(=O)CSSCC(=O)OCC`: the growth is 117%. As for `O=C(Nc1ccc(Cl)cc1)c1cc2ccccc2cc1OP(=O)(O)O`, the figure is 71.3%; as for `N#Cc1c(-c2ccc(O)cc2)c2c(N)nn(-c3ccccc3)c2[nH]c1=O`, 111%; as for `COc1ccc(-c2cn[nH]c2-c2cc(OC)c(OC)c(OC)c2)cc1`, 11.8%. To `Cc1nc2ccc(Nc3nc(Cl)nc(N4CCOCC4)n3)cc2n1Cc1ccccc1` belongs 62.2%.

Regarding `COc1cc2cc(NCc3ccncc3)nc(C)c2cc1OC`, the growth was 87.7%. For the molecule `C#CCOc1cccc(Nc2c(Cl)c(CCl)nc3ccc(Oc4ccccc4)cc23)c1`, the growth is 24.7%. As for `O=C(Nc1cccc(-c2nc(-c3ccc(NC(=O)c4cccs4)cc3Cl)no2)c1)Nc1ccc(NC(=O)C2CC2)c(C(F)(F)F)c1`, the growth is -84.6% (active).

In the case of `C=CCn1c(SCC(=O)Nc2ccc(/C(C)=N\O)cc2)nnc1-c1cc(-c2ccc(Cl)cc2)nc2ccccc12`, the growth is 42.7%.

With `CCN(CC)CCOc1ccc(/C(=C(\C)c2ccc(OC)c(F)c2)c2ccc(Cl)cc2)cc1`, the growth is 81.6%. Take `COc1nc2ccccc2cc1/C=C1/C=C(c2ccccc2)NC1=O`: the growth is 29%. Consider `C/C(=C(\c1ccc(OCCN2CCOCC2)cc1)c1ccc(OC(=O)C2CCCCC2)cc1)c1ccc(Cl)cc1`, for which the growth is 79.2%.

Take `O=C(CN1CCN(c2ccccc2)CC1)N1CCN(c2nnc(-c3ccc(Cl)cc3)c(-c3ccc(Cl)cc3)n2)CC1`: the growth was 78.7%. As for `COc1ccc(-c2ccc(-c3ccc(C(=N)N)nc3)s2)cc1`, the figure is -69.9% (active).

Consider `COc1ccc(N2CCN(c3ccc(NC4=C(Cl)C(=O)c5ncccc5C4=O)cc3)CC2)cc1`, for which the growth is -53.9% (active). To `CCCCCCCCCCCCCC[N+](C)(C)CCCCCCCCCCCCCC` belongs 21.4%; to `O=c1oc2c(Br)cc(Br)cc2cc1-c1cc(-c2ccc(-c3cc(-c4cc5cc(Br)cc(Br)c5oc4=O)nc(-c4cc5cc(Br)cc(Br)c5oc4=O)c3)cc2)cc(-c2cc3cc(Br)cc(Br)c3oc2=O)n1`, 117%.
